Reference: paper PMC4336329 (PLoS ONE, 2015)
Screen size: about 310,000 compounds; about 14,000 (4.5%) showed an effect of 50% or more. The effect is printed as a negative number. This is one part of a sample in which strong results are shown more often than they occur.

target: human ether-à-go-go-related gene (hERG) potassium channel (human, UniProt Q12809); assay: primary screen, population patch clamp on CHO cells stably expressing hERG; higher = less effect of the substance
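Note: peak tail current of the secondary pulse compared with the same well before compound.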

Sequence of human ether-à-go-go-related gene (hERG) potassium channel (Q12809 whole entry, looked up): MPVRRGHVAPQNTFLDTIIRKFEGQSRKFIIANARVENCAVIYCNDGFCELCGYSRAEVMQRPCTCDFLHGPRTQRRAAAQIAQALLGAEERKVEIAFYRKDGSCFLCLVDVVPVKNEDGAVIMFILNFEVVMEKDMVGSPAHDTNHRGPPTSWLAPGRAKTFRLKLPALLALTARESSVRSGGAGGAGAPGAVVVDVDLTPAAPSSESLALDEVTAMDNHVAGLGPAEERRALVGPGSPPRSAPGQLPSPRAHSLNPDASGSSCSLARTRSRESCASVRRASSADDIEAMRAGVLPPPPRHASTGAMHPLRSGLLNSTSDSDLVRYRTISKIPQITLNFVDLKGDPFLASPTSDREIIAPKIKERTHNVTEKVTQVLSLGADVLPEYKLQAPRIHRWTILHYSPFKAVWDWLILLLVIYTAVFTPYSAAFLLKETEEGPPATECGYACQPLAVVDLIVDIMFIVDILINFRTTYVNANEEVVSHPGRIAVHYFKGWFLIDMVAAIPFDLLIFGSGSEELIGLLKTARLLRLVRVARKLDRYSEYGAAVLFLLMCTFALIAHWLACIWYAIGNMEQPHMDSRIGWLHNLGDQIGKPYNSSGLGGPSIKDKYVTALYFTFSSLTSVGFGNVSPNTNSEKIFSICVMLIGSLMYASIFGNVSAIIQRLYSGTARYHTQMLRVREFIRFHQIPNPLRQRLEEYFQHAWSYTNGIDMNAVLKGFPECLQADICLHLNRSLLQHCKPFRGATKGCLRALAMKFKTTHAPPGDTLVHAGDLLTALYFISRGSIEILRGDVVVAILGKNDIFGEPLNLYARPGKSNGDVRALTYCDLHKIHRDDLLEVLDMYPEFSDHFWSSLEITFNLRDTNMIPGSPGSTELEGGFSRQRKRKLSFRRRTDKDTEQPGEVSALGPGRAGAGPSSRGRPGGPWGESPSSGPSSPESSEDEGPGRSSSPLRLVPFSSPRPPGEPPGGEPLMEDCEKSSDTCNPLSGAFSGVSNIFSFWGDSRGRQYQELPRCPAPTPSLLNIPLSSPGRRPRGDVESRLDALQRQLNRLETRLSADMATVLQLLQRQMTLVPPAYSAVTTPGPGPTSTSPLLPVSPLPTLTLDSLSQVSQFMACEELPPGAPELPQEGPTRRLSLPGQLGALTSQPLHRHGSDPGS

Row | Structure (SMILES) | hERG current change (%, negative = inhibition) at 10uM [%]
1 | Cc1ccc(S(=O)(=O)N2CCOCC2)cc1NC(=O)C1=NN(c2ccccc2)C(=O)CC1 | -18
2 | Cc1cccc(NC(=S)N/N=C2\CC(C)(C)Oc3ccc(O)cc32)c1 | 8.34
3 | COc1ccc(C(CNC(=O)C(CCSC)NC(=O)c2ccccc2Cl)N2CCOCC2)cc1 (stereo not drawn) | -8.2
4 | COc1cc(CN2CCC(C(=O)NCCC(C)C)CC2)ccc1OCc1ccccc1.O=C(O)C(=O)O | -67.8
5 | Clc1ccc(Cn2ncc3c(N4CCCC4)ncnc32)cc1 | -56.7
6 | CN(C)S(=O)(=O)c1ccc(C(=O)OCc2ccc(C#N)cc2)cc1 | -11.1
7 | Cc1cc(CCCCCCCCc2cc(C)cc(=O)o2)oc(=O)c1 | -2.63
8 | CCC1=C(OC(=O)N(CC)CC)N2C(=O)OC(=NCc3ccccc3)[C@]2(C)[C@H]2C1=CC[C@H]1C(=O)NC(=O)[C@H]12 | -6.14
9 | CCCCNC(=O)c1onc(CSc2ccc(F)cc2)c1C(=O)NCCCC | -10.2
10 | Cc1ccc2nc(N3CCN(C(=O)c4ccc(F)cc4)CC3)c(C#N)cc2c1 | -73.6
11 | O=C(CSc1nc2ccccc2o1)NC(=O)NCc1ccccc1 | 8.99
12 | CCn1c(/C=C/c2c[nH]c3ccccc23)nc2ccccc2c1=O | 20.5
13 | OCCOc1ccc(CN2CCN(CCCc3ccccc3)C(CCO)C2)cc1 (stereo not drawn) | -63.3
14 | COc1ccc(O)c(-c2cc(-c3cccs3)[nH]n2)c1 | 0.169
15 | CNC(=O)c1cc(S(=O)(=O)N(C)C)ccc1Cl | 5.59
16 | COc1ccc([C@@H]2[C@H]3C(=O)N(c4cccc(C(F)(F)F)c4)C(=O)[C@H]3ON2C)cc1 | -12.1
17 | COc1cccc(CN2CCN(C(=O)CC(C)C)CC2)c1 | -13.1
18 | N/C(Cc1ccc([N+](=O)[O-])cc1)=N\OC(=O)COc1ccc2ccccc2c1 | -14.4
19 | Cc1[nH]n(-c2ccccc2)c(=O)c1-c1ccc(Cl)cc1 | 9.3
20 | CC(=C/c1ccccc1)/C=C1/SC(N2CCOCC2)=NC1=O | -20.1
21 | Cc1cc(NC(=O)CSc2nc(=O)n(CCCN(C)C)c3c2CCCC3)no1 | -7.06
22 | COc1ccc(C(=O)N2CCN(c3ccc(N4CCOCC4)nn3)CC2)cc1OC | 8.55
23 | O=C(CSc1nc(=O)n(CCCN2CCOCC2)c2c1CCCC2)Nc1ccc(F)cc1F | -22.6

Row | Structure (SMILES) | hERG current change (%, negative = inhibition) at 10uM [%]
24 | CC(C)=CCN1CCN(Cc2nc(-c3ccccc3)cs2)CC1CCO (stereo not drawn) | -60.4
25 | CC(C)CN1CCC(C(=O)NCC2CCCO2)CC1.O=C(O)C(=O)O (stereo not drawn) | -3.21
26 | O=C1CN(Cc2nc3cc(Cl)ccc3c(=O)[nH]2)CCN1 | 25.4
27 | Cc1ccc(S(=O)(=O)NCC(c2ccccc2)N2CCCCC2)cc1 (stereo not drawn) | 1.79
28 | CCn1c(N)[n+](CC(=O)Nc2ccc(SC(F)F)cc2)c2ccccc21.[Cl-] | -78.4
29 | COc1cc(OC)cc(-c2nnc(SCc3c(F)cccc3Cl)o2)c1 | 0.324
30 | COc1cc(SC)ccc1C(=O)OCc1nc2ccsc2c(=O)[nH]1 | -30.6
31 | Cc1ccc(-c2nc3ccccc3c(=O)n2CCCn2ccnc2)cc1 | -57.7
32 | O=C1CC(=C(c2ccccc2)c2ccccc2)C(=O)N1CCCCN1CCN(c2ccccc2)CC1 | -63.3
33 | CCN(CC)CC(=O)NC1CCCc2c1cnn2-c1cc(F)cc(F)c1 (stereo not drawn) | -9.77
34 | CC(C(=O)Nc1ccc(Br)cc1C(=O)c1ccccc1)N1CCCCC1 (stereo not drawn) | -24.8
35 | Cc1c(Cl)ccc2c(C(=O)NC(C)c3ccncc3)cc(-c3ccncc3)nc12 (stereo not drawn) | -59.3
36 | CC1CC(C)CN(CCOc2ccc(Br)cc2)C1.O=C(O)C(=O)O (stereo not drawn) | -60.3
37 | CC(=O)c1cccc(NC(=O)CN2CCN(S(=O)(=O)/C=C/c3ccccc3)CC2)c1 | -53.9
38 | CN(c1ccccc1)S(=O)(=O)c1cccc(NC(=O)COC(=O)C2CCCCC2)c1 | 13.7
39 | CC(=O)NC(CC(=O)O)c1ccc([N+](=O)[O-])cc1 (stereo not drawn) | 10.6
40 | CCOc1ccc(/C(O)=C2/C(=O)C(=O)N(CCCN3CCOCC3)C2c2ccc(C)cc2)cc1C (stereo not drawn) | 23.8
41 | CC1=NNC(=O)/C1=C\c1cn(-c2ccccc2)nc1-c1ccc(Cl)cc1 | 3.69
42 | CCC1CCCCN1CCCNC(=O)c1ccc2c(c1)NC(=O)CS2 (stereo not drawn) | 4.27
43 | Cc1ccccc1Nc1nnc(SCC(=O)Nc2ccccc2[N+](=O)[O-])s1 | 3.5
44 | C/C(=N\NC(=O)C(NC(=O)c1ccccc1)C(C)C)c1ccccc1 (stereo not drawn) | 21.2
45 | COc1ccccc1N(C(C)=O)C1SC(=O)N(c2ccccc2)C1=O (stereo not drawn) | 14
46 | Cc1ccc(-c2cnn(-c3cccc(C(F)(F)F)c3)c2N)cc1 | -3.62

Row | Structure (SMILES) | hERG current change (%, negative = inhibition) at 10uM [%]
47 | OCCC1CN(Cc2ccc3c(c2)CCO3)CCN1C1CCCC1 (stereo not drawn) | -12.7
48 | CCOc1ccccc1-n1c(SCC(=O)Nc2ccccc2C(=O)O)nc2ccccc2c1=O | 8.39
49 | O=C(Nc1ccccc1-c1nnn(CC(=O)N2CCc3ccccc3C2)n1)C1CCC1 | -52.8
50 | CCOc1cc(CNCCO)ccc1OCC(=O)NC(C)(C)C.Cl | 15.7
51 | CCCCN(CC)CCCNC(=O)c1cc2c(=O)[nH]c3ccccc3c2s1 | -0.682
52 | CCOCCCNc1nc2nc3ccc(C)cn3c(=O)c2cc1C(=O)NCC1CCCO1 (stereo not drawn) | -77.7
53 | Clc1ccc(SCCCCN2CCOCC2)cc1.O=C(O)C(=O)O | -22.5
54 | CC(=O)c1ccccc1NC(=O)C1CCCN(C(=O)c2ccc(Cl)cc2)C1 (stereo not drawn) | -25.6
55 | CN(CCOc1ccccc1)C(=O)C1CCC(=O)N(CCCN2CCCC2=O)C1 (stereo not drawn) | 27.5
56 | CC(=O)c1cc(F)c(N2CCN(c3ccc([N+](=O)[O-])cc3F)CC2)cc1C | -12.3
57 | CC1(C)Cc2c(C#N)c(NCCc3ccccc3)nc(-c3ccco3)c2CO1 | 12.5
58 | COc1ccccc1NC(=O)COC(=O)c1cc([N+](=O)[O-])ccc1N1CCCC1 | -0.76
59 | CN1C(C(=O)NCCc2cccs2)CC2Cn3c(nc4cc(Cl)c(Cl)cc43)C21 (stereo not drawn) | -63.6
60 | CN(C)CCN(C)Cc1c2ccccc2c(CN(C)CCN(C)C)c2ccccc12 | 0.802
61 | O=c1[nH][nH]c(-c2ccccc2)c1C=Nc1ccc(Cl)cc1 | -23
62 | N#Cc1ccccc1NC(=O)c1ccccc1OCC(=O)Nc1ccc2c(c1)oc1ccccc12 | 16.2
63 | O=C(Nc1ccc(Oc2ccccc2)cc1)C1CCN(c2ncccn2)CC1 | 0.064
64 | Cc1cccc(OCC(=O)N2CCN(C(=O)Cc3ccccc3)CC2)c1 | -13.2
65 | N#C/C(=C\c1c(N2CCC(C(N)=O)CC2)nc2ccccn2c1=O)S(=O)(=O)c1ccc(Cl)cc1 | -70.9
66 | S=C(NCc1ccccc1)N1CCN(Cc2ccc3c(c2)OCO3)CC1 | -16.7
67 | COc1ccc(CCn2c(O)c(C=Nc3ccc(NC(C)=O)cc3)c(=O)[nH]c2=O)cc1OC | 27.6
68 | COc1ccc(CN(C)C2CCN(C)CC2)cc1OC | 21.8
69 | CCCCOc1ccc(C(C)(O)CCN2CCOCC2)cc1 (stereo not drawn) | -2.97

Row | Structure (SMILES) | hERG current change (%, negative = inhibition) at 10uM [%]
70 | CCOC(Cn1cc(C)c(=O)[nH]c1=O)OCC | -2.39
71 | O=C(NC(=S)Nc1ncccn1)c1ccccc1Cl | 11.8
72 | CCOC(=O)c1ccc(NC2c3ccccc3C(=O)N2c2ccccn2)cc1 (stereo not drawn) | 9.93
73 | Cc1cccc(NC(=S)Nc2cccc3ccccc23)c1 | 15.9
74 | Clc1ccc(Cn2ncc3c(N4CCCCC4)ncnc32)cc1 | -14.4
75 | CSc1ccc(C(=O)C2CCCN(C(=O)c3nn(C)c(=O)c4ccccc34)C2)cc1 (stereo not drawn) | -64.9
76 | COc1cc(/C=C/C(=O)OCC(=O)Nc2cc(C(F)(F)F)ccc2N2CCOCC2)ccc1O | -0.592
77 | Cc1ccc(CNC(=O)C2CCC(=O)N(Cc3ccc(Cl)cc3)C2)cc1F (stereo not drawn) | -63.6
78 | COc1ccc(Nc2cc(C)c3ccccc3n2)cc1 | 4.57
79 | COc1ccc(C(=S)N2CCCC2)cc1OC | 2.36
80 | O=C(CSc1ncnc2ccccc12)NCC(=O)c1ccccc1 | 1.57
81 | CN(CC(=O)Nc1ccc(S(=O)(=O)N2CCCC2)cc1)Cc1ccc(Cl)cc1Cl | 10.8
82 | O=C(c1cc(-c2ccccc2)nc2ccccc12)N1CCN(c2ccccc2O)CC1 | -10.9
83 | O=C(O)C(=O)O.O=[N+]([O-])c1cccc(OCCN2CCC(Cc3ccccc3)CC2)c1 | -71.1
84 | CC1CN(c2ccc(Cl)cc2[N+](=O)[O-])CCN1S(C)(=O)=O (stereo not drawn) | -41.2
85 | Cc1ccc(C(=O)N2CCN=C2SCc2ccc([N+](=O)[O-])cc2)cc1 | -70.5
86 | NC(=O)c1ccc(-c2noc(-c3cccc(Cl)c3)n2)cc1 | 19.4
87 | O=[N+]([O-])c1cc(-c2nnc(N3CCOCC3)c3ccccc23)ccc1N1CCOCC1 | -40.3
88 | NNC(=O)CCN1CCN(C(c2ccccc2)c2ccccc2)CC1 | -7.7
89 | CC1CCCCN1CCCNC(=O)C1CCN(c2nnc(-n3cccc3)s2)CC1 (stereo not drawn) | -27.1
90 | COc1ccccc1OCC(O)COC(N)=O (stereo not drawn) | 10.3
